Data as given in PubChem BioAssay AID1159580 (chemical genetic matrix, 2015).
Values joined by “and” are separate entries in the source; they are usually repeats but may differ in a detail not shown here. Equal values may be shown once. Among all 5,500 compounds or so, about 2,000 (36%) were called active. Roughly 18% stayed inconclusive and do not appear here. Rule as the data show it: active = normalized growth mostly below about 0.91 (no sharp cut-off); inconclusive = no clear call, values can overlap the other calls; inactive = mostly above about 0.92. The list shows a part of the results.

Experiment: chemical genetic growth profiling, strain panel (AID 1159580);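 also: tested at 20 µM; growth read once vehicle control cultures reached saturation at 30 °C; 1 = growth at the plate median or of vehicle wells; lower values mean less growth of the strain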
Details: growth OD

Measured: normalized growth

COc1cc(-c2coc3cc(OCc4ccccc4)c(OC)c(O)c3c2=O)cc(O)c1OC
inactive: S. cerevisiae deletion strains, locus YBR021W, strain FUR4, stronger effect = lower value 0.908 | S. cerevisiae deletion strains, locus YBR229C, strain ROT2, stronger effect = lower value 0.985 | S. cerevisiae deletion strains, locus YCL029C, strain bik1, stronger effect = lower value 0.962 | S. cerevisiae deletion strains, locus YDL101C, strain DUN1, stronger effect = lower value 0.918 | S. cerevisiae deletion strains, locus YDL185W, strain tfp1, stronger effect = lower value 0.968 | S. cerevisiae deletion strains, locus YDR101C, strain arx1, stronger effect = lower value 0.958 | S. cerevisiae deletion strains, locus YDR150W, strain NUM1, stronger effect = lower value 0.911 | S. cerevisiae deletion strains, locus YDR388W, stronger effect = lower value 0.954 | S. cerevisiae deletion strains, locus YER110C, stronger effect = lower value 1 | S. cerevisiae deletion strains, locus YER155C, strain BEM2, stronger effect = lower value 0.946 | S. cerevisiae deletion strains, locus YGL078C, strain dbp3, stronger effect = lower value 0.937 | S. cerevisiae deletion strains, locus YGR252W, strain gcn5, stronger effect = lower value 0.81 | S. cerevisiae deletion strains, locus YHR079C, strain IRE1 (second series), stronger effect = lower value 0.967 | S. cerevisiae deletion strains, locus YHR079C, strain IRE1, stronger effect = lower value 1.01 | S. cerevisiae deletion strains, locus YHR094C, strain hxt1, stronger effect = lower value 1 | S. cerevisiae deletion strains, locus YIL073C, strain SPO22, stronger effect = lower value 0.685 | S. cerevisiae deletion strains, locus YIL125W, strain kgd1, stronger effect = lower value 1 | S. cerevisiae deletion strains, locus YIR030C, strain dcg1, stronger effect = lower value 0.979 | S. cerevisiae deletion strains, locus YJL134W, strain LCB3, stronger effect = lower value 0.981 | S. cerevisiae deletion strains, locus YJL168C, strain set2, stronger effect = lower value 0.993 | S. cerevisiae deletion strains, locus YJR066W, strain TOR1, stronger effect = lower value 0.95 | S. cerevisiae deletion strains, locus YKL009W, strain mrt4, stronger effect = lower value 0.922 | S. cerevisiae deletion strains, locus YKL068W, stronger effect = lower value 1.02 | S. cerevisiae deletion strains, locus YKL085W, strain MDH1 (second series), stronger effect = lower value 0.996 | S. cerevisiae deletion strains, locus YKL085W, strain MDH1, stronger effect = lower value 0.996 | S. cerevisiae deletion strains, locus YLR039C, strain RIC1, stronger effect = lower value 0.86 | S. cerevisiae deletion strains, locus YLR102C, strain apc9, stronger effect = lower value 0.998 | S. cerevisiae deletion strains, locus YLR113W, strain HOG1, stronger effect = lower value 1.02 | S. cerevisiae deletion strains, locus YLR262C, strain YPT6, stronger effect = lower value 0.857 | S. cerevisiae deletion strains, locus YLR268W, strain sec22, stronger effect = lower value 0.903 | S. cerevisiae deletion strains, locus YML032C, strain rad52, stronger effect = lower value 0.956 | S. cerevisiae deletion strains, locus YML124C, strain tub3, stronger effect = lower value 0.964 | S. cerevisiae deletion strains, locus YMR078C, strain ctf18, stronger effect = lower value 1.01 | S. cerevisiae deletion strains, locus YMR263W, strain SAP30, stronger effect = lower value 0.893 | S. cerevisiae deletion strains, locus YMR307W, strain GAS1, stronger effect = lower value 0.736 | S. cerevisiae deletion strains, locus YNL183C, strain NPR1, stronger effect = lower value 0.972 | S. cerevisiae deletion strains, locus YNL250W, strain rad50, stronger effect = lower value 0.945 | S. cerevisiae deletion strains, locus YNL271C, strain bni1, stronger effect = lower value 0.979 | S. cerevisiae deletion strains, locus YNL298W, strain CLA4, stronger effect = lower value 0.989 | S. cerevisiae deletion strains, locus YNR052C, strain pop2, stronger effect = lower value 0.951 | S. cerevisiae deletion strains, locus YOL012C, strain htz1 0.39 | S. cerevisiae deletion strains, locus YOL147C, strain pex11, stronger effect = lower value 0.955 | S. cerevisiae deletion strains, locus YOR136W, strain idh2, stronger effect = lower value 0.97 | S. cerevisiae deletion strains, locus YOR144C, strain elg1, stronger effect = lower value 0.988 | S. cerevisiae deletion strains, locus YOR184W, strain ser1, stronger effect = lower value 0.896 | S. cerevisiae deletion strains, locus YOR231W, strain MKK1, stronger effect = lower value 1.02 | S. cerevisiae deletion strains, locus YOR316C, strain cot1, stronger effect = lower value 0.996 | S. cerevisiae deletion strains, locus YPL241C, strain CIN2, stronger effect = lower value 0.974 | S. cerevisiae deletion strains, locus YPL256C, strain CLN2, stronger effect = lower value 1 | S. cerevisiae deletion strains, locus YPR119W, strain clb2, stronger effect = lower value 1 | S. cerevisiae deletion strains, locus YPR141C, strain kar3, stronger effect = lower value 1.01
active: S. cerevisiae deletion strains, locus YAL013W, strain DEP1, stronger effect = lower value 0.788 | S. cerevisiae deletion strains, locus YDL035C, strain GPR1, stronger effect = lower value 0.757 | S. cerevisiae deletion strains, locus YDL074C, strain BRE1, stronger effect = lower value 0.764 | S. cerevisiae deletion strains, locus YDL192W, strain arf1, stronger effect = lower value 0.864 | S. cerevisiae deletion strains, locus YDR162C, strain NBP2, stronger effect = lower value 0.714 | S. cerevisiae deletion strains, locus YDR318W, strain mcm21, stronger effect = lower value 0.877 | S. cerevisiae deletion strains, locus YDR502C, strain sam2, stronger effect = lower value 0.901 | S. cerevisiae deletion strains, locus YEL061C, strain CIN8, stronger effect = lower value 0.821 | S. cerevisiae deletion strains, locus YER167W, strain BCK2, stronger effect = lower value 0.879 | S. cerevisiae deletion strains, locus YGL086W, strain mad1, stronger effect = lower value 0.841 | S. cerevisiae deletion strains, locus YGL248W, strain PDE1, stronger effect = lower value 0.787 | S. cerevisiae deletion strains, locus YGR135W, strain pre9, stronger effect = lower value 0.836 | S. cerevisiae deletion strains, locus YHR129C, strain ARP1, stronger effect = lower value 0.783 | S. cerevisiae deletion strains, locus YHR200W, strain rpn10, stronger effect = lower value 0.883 | S. cerevisiae deletion strains, locus YIL066C, strain RNR3, stronger effect = lower value 0.733 | S. cerevisiae deletion strains, locus YJL187C, strain SWE1 (second series), stronger effect = lower value 0.837 | S. cerevisiae deletion strains, locus YJR043C, strain POL32, stronger effect = lower value 0.747 | S. cerevisiae deletion strains, locus YKR001C, strain vps1, stronger effect = lower value 0.88 | S. cerevisiae deletion strains, locus YLR058C, strain SHM2, stronger effect = lower value 0.863 | S. cerevisiae deletion strains, locus YLR330W, strain CHS5, stronger effect = lower value 0.827 | S. cerevisiae deletion strains, locus YLR342W, strain FKS1 (second series), stronger effect = lower value 0.785 | S. cerevisiae deletion strains, locus YLR371W, strain rom2, stronger effect = lower value 0.86 | S. cerevisiae deletion strains, locus YLR418C, strain cdc73, stronger effect = lower value 0.705 | S. cerevisiae deletion strains, locus YML016C, strain PPZ1, stronger effect = lower value 0.846 | S. cerevisiae deletion strains, locus YMR223W, strain ubp8, stronger effect = lower value 0.877 | S. cerevisiae deletion strains, locus YNL067W, strain RPL9B, stronger effect = lower value 0.829 | S. cerevisiae deletion strains, locus YNL153C, strain GIM3, stronger effect = lower value 0.843 | S. cerevisiae deletion strains, locus YNL233W, strain BNI4, stronger effect = lower value 0.796 | S. cerevisiae deletion strains, locus YNL307C, strain MCK1, stronger effect = lower value 0.844 | S. cerevisiae deletion strains, locus YNL322C, strain KRE1, stronger effect = lower value 0.823 | S. cerevisiae deletion strains, locus YOL006C, strain TOP1, stronger effect = lower value 0.449 | S. cerevisiae deletion strains, locus YOR061W, strain CKA2, stronger effect = lower value 0.848 | S. cerevisiae deletion strains, locus YOR069W, strain VPS5, stronger effect = lower value 0.834 | S. cerevisiae deletion strains, locus YPR163C, strain tif3, stronger effect = lower value 0.837 | S. cerevisiae deletion strains, locus YPR167C, strain met16, stronger effect = lower value 0.871 | S. cerevisiae deletion strains, strain wtn01, stronger effect = lower value 0.849 | S. cerevisiae strains, strain wild type, stronger effect = lower value 0.663
0.808 (active) and 1.01 (inactive): S. cerevisiae deletion strains, locus YHR030C, strain SLT2, stronger effect = lower value
0.778 (active) and 1.02 (inactive): S. cerevisiae deletion strains, locus YJL095W, strain BCK1, stronger effect = lower value
